About 280 (8.5%) of roughly 3,300 compounds were called active. For the sample, actives were picked, then their nearest neighbours and some compounds at random. Values without a mark were called inactive.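 How the source made its calls: active means mean growth inhibition over the two runs of 50% or more; inactive means mean growth inhibition under 50%.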

This test can be described thus: A549 NSCLC cell proliferation inhibitors – ATP luminescence, human non-small cell lung line, primary screen (AID 371).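 Further: compound exposure lasted 72 h before the ATP read; 0% = untreated cell signal and 100% = no luminescence left.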 To be noted: at 10 µM, active compounds read high.
Consider `CCOc1ccc(S(=O)(=O)NC(C)(C)C)cc1-c1nc2c(C(C)(C)C)nn(C)c2c(=O)[nH]1`, for which the growth inhibition is 62.9% (active).
Consider `Oc1ccccc1CNn1cnnc1`, for which the growth inhibition was 7.07%.
For `CCOC(=O)COn1c(=O)c(-c2ccc(OC)c(OC)c2)[n+]([O-])c2ccccc21` the value was 4.28%; for `CC(C)c1nc2n[nH]c(N)c2c2c1CCC2`, -2.18%; for `Cn1c(=O)c2c(nc(NCc3ccc4c(c3)OCO4)n2Cc2ccccc2Cl)n(C)c1=O`, 20.1%.
With `O=C(O)CCN(CCC(=O)O)c1nnc(SCc2ccccc2)s1`, the growth inhibition is -4.61%.
In the case of `COc1cccc(/C(O)=C2/C(=O)C(=O)N(CCCN(C)C)C2c2cccc(Cl)c2)c1` (stereo not given), the growth inhibition was -2.1%.
As to `CC(=O)/C(C#N)=C1\NC(=O)C(Cc2ccccc2)S1` (stereo not given), the growth inhibition is 56% (active).
For `Fc1ccc2[nH]c3c(N4CCN(C5CCCCC5)CC4)ncnc3c2c1` the value was 86% (active); for `COCCOC(=O)c1c(C)nc(SCC(=O)Nc2ccc(C)cc2)c(C#N)c1-c1ccco1`, 3.22%; for `CC(=O)Oc1ccccc1C1OC(=O)c2ccccc2N1C(C)=O` (stereo not given), 4.51%.
In the case of `CC(=O)NCC(=O)OCN1C(=O)c2ccccc2C1=O` it was -2.75%; in that of `COc1cccc(NC(=O)CC2SC(=Nc3ccccc3)NC2=O)c1` (stereo not given), 19.4%; in that of `Cc1ccc(C2CC(c3cccs3)n3nc(N)nc3N2)cc1` (stereo not given), 17.9%.
Regarding `O=C(Nc1nc(NC(=O)c2ccco2)n(-c2ccccc2)n1)c1ccccc1`, the growth inhibition was 82.7% (active).
For `COc1cccc(-c2nc(NCCN3CCOCC3)c3ccccc3n2)c1O` the value was 80.7% (active); for `CN(C)CC(O)COc1ccc(C(C)(C)c2ccc(OCC(O)CN(C)C)cc2)cc1` (stereo not given), 89.2% (active); for `COc1ccc(OC)c(C2=Nn3c(nnc3C3CCCCC3)SC2)c1`, 47.4%.
In the case of `COC(=O)CCc1c(C)[nH]c(C(=O)OCc2ccccc2)c1C` it was 3.52%; in that of `CCCCC(=O)Nc1c(O)c2ccccc2[nH]c1=O`, 3.38%; in that of `Oc1c(Cl)cc(Cl)cc1Sc1cc(Cl)cc(Cl)c1O`, 82.9% (active).
In the case of `Cn1c(=O)c2c(nc(Oc3ccc4c(c3)OCO4)n2Cc2ccc(Br)cc2)n(C)c1=O` it was 38%.
With `Cc1cc(OCCN2CCOCC2)nc2ccccc12`, the growth inhibition is 10.6%.
Consider `O=C1CC(N(O)C2CC(=O)N(Cc3ccccc3)C2=O)C(=O)N1Cc1ccccc1` (stereo not given), for which the growth inhibition is 9.01%.
For `CCOC(=O)c1[nH]c2ccc(Br)cc2c1NC(=O)CNC` the value was 15.7%.

The record behind these values is PubChem BioAssay AID371 (SRMLSC, 2006).
